Assay results reported in PubChem BioAssay (NCATS).
Records with an inconclusive call do not appear. Activity calls are given as the source filed them. Calls follow the shape of the dose curve; as a rule, active = well fitted cell-killing curve with a large enough effect; inconclusive = small, poorly fitted or top-dose-only effect; inactive = flat fitted curve, though single readings scatter.

Test: Cell Viability - Mesenchymal (AID 546);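 also: cells exposed to compound for 40 hours before reading; 0% = DMSO only and -100% = 100 µM tamoxifen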
Conditions: mesenchymal cells viability, qHTS; series mostly up to 91.7 µM; activity change, negative = cytotoxicity: at the top concentration
Source text: NIH Chemical Genomics Center [NCGC]
NIH Molecular Libraries Screening Centers Network [MLSCN]
National Institutes of Environmental Health Sciences [NIEHS]
National Toxicology Program [NTP]
We have developed a 1536-well cell-based assay for quantitative high throughput screening (qHTS) against a number of cell lines to determine in vitro cytotoxicity of small molecules. This particular assay uses the kidney mesenchymal cell line which is derived from normal human renal glomeruli.
NCGC Assay Protocol Summary:
The CellTiter-Glo luminescent cell viability assay (Promega) is a homogeneous method to measure the number of viable cells in culture. The end point readout of this assay is based on quantitation of intracellular ATP, an indicator of metabolic activity, using the luciferase reaction. Luciferase catalyzes the oxidation of beetle Luciferin to oxyluciferin and light in the presence of ATP. The luminescent signal is proportional to amount of ATP present.
Using the CellTiter-Glo luminescent cell viability assay, the amount of cellular ATP was measured in the kidney mesenchymal cell line with complete culture medium following compound treatment for 40 hours. The assay was performed in opaque white Kalypsys 1536-well plates. In the screen, tamoxifen and doxorubicin were used as positive controls. Library compounds were measured for their ability to cause acute toxicity in the cell line, as reflected by a decrease in intracellular ATP levels, in a concentration-dependent manner. […] AC50 values were determined from concentration-response data modeled with the standard Hill equation.
qHTS protocol for CellTiter Glo kidney mesenchymal cells cellular assay
[Step] [Parameter] [Value] [Description]
1. Reagent; 5 uL; 1000 kidney mesenchymal cells/well
2. Time; 5 hr; 37 °C incubation
4. Controls; 23 nL; Tamoxifen 0.34 uM to 100 uM & Doxorubicin 0.02 nM to 100 uM
5. Time; 40 hr; 37 °C incubation
6. Reagent; 5 uL; CellTiter Glo reagent
7. Time; 20 min; Room Temperature
8. Detection; Luminescence; Viewlux plate reader
Keywords: cell viability, cytotoxicity, Kidney mesenchymal cell line, luminescence, NTPHTS, NTPHTS_NCGC, NIEHS, EPA, DSSTox, MLSMR, MLSCN, NIH Roadmap, qHTS, NCGC

Structure (SMILES) | activity change, negative = cytotoxicity | outcome
CCC1(c2ccccc2)C(=O)NCNC1=O | -0.497% (inactive) | 
Clc1ccc(C(c2ccccc2Cl)C(Cl)Cl)cc1 (centres undefined) | -29.7% (inactive) | 
Cc1cn([C@H]2C=C[C@@H](CO)O2)c(=O)[nH]c1=O |  | inactive
Nc1ccn([C@H]2CC[C@@H](CO)O2)c(=O)n1 | 7.59% (inactive) | 
Cc1cn([C@H]2C[C@H](N=[N+]=[N-])[C@@H](CO)O2)c(=O)[nH]c1=O | 7.87% (inactive) | 
Cn1c(=O)c2[nH]cnc2n(C)c1=O | 4.27% (inactive) | 
CC(C)NCC(O)c1ccc(O)c(O)c1 (centres undefined) | -19.7% (inactive) | 
NCCS(=O)(=O)O | 3.6% (inactive) | 
COc1ccc2[nH]cc(CCNC(C)=O)c2c1 |  | inactive
Cc1ccc(-c2cc(C(F)(F)F)nn2-c2ccc(S(N)(=O)=O)cc2)cc1 | -29.4% (inactive) | 
COc1cc2c(c(OC)c1OC)-c1ccc(OC)c(=O)cc1[C@@H](NC(C)=O)CC2 |  | inactive
COc1ccc2c(c1)c(CC(=O)O)c(C)n2C(=O)c1ccc(Cl)cc1 | -8.07% (inactive) | 
NS(=O)(=O)c1cc2c(cc1Cl)NCNS2(=O)=O | 10.2% (inactive) | 
N[C@@H](Cc1c[nH]c2ccc(O)cc12)C(=O)O | -16.1% (inactive) | 
O=c1[nH]cc(F)c(=O)[nH]1 | -24.7% (inactive) | 
CC(C)C(=O)Nc1ccc([N+](=O)[O-])c(C(F)(F)F)c1 | 6.3% (inactive) | 
Nc1c2c(nc3ccccc13)CCCC2 | -12% (inactive) | 
COc1ccc(CCN(C)CCCC(C#N)(c2ccc(OC)c(OC)c2)C(C)C)cc1OC (centres undefined) | -23.8% (inactive) | 
Cn1c(=O)c2c(ncn2C)n(C)c1=O | 4.21% (inactive) | 
